Among all 39,000 compounds or so, about 3,300 (8.5%) were called active. This excerpt belongs to a sample that is enriched for actives.

The values that follow come from the antibiotic and cytotoxicity screens of Wong et al. (2023).

For this experiment, the system named is HepG2. Put plainly: cytotoxicity call (relative viability < 0.9). The conditions noted are these: 10 µM.
Regarding `COC(=O)c1cccnc1`, the cytotoxicity call is “inactive”.

In the case of `Cn1cnc(S(=O)(=O)N[C@@H]2CC[C@H](CC(=O)NCC3CC3)O[C@H]2CO)c1`, the cytotoxicity call is “inactive”. On to `C[C@H](CO)N1C[C@H](C)[C@@H](CN(C)Cc2ccc3c(c2)OCO3)OCCCC[C@H](C)Oc2ccc(NC(=O)NC3CCCCC3)cc2C1=O`, for which the cytotoxicity call was “inactive”.

For the compound `NC(=O)c1nnn(Cc2ccccc2)c1N`, the cytotoxicity call is “inactive”.

Take `Cc1ccc(S(=O)(=O)Nc2ccc3c(c2)C(=O)N([C@@H](C)CO)C[C@@H](C)[C@H](CN(C)CC2CCCCC2)OCCCC[C@H](C)O3)cc1`: the cytotoxicity call is “inactive”. For `Cc1noc(C)c1NC(=O)N(C)C[C@@H]1Oc2ccc(NC(=O)c3ccncc3)cc2CC(=O)N([C@H](C)CO)C[C@@H]1C` the value was “inactive”; for `COc1ccc(S(=O)(=O)Nc2ccc3c(c2)C(=O)N([C@H](C)CO)C[C@@H](C)[C@H](CN(C)Cc2ccc(Cl)c(Cl)c2)OCCCC[C@@H](C)O3)cc1`, “active”.

In the case of `C[C@@H]1CCCCO[C@@H](CN(C)Cc2ccc(Cl)c(Cl)c2)[C@H](C)CN([C@@H](C)CO)C(=O)c2cc(NC(=O)c3ccccc3)ccc2O1`, the cytotoxicity call was “active”. Turning to `O=C(C[C@@H]1CC[C@@H]2[C@H](COC[C@H](O)CN2S(=O)(=O)c2cccc(Cl)c2)O1)NCc1ccc2c(c1)OCO2`, the cytotoxicity call is “inactive”. For `CN(C)CCN(Cc1ccccc1)c1ccccn1.O=C(O)CC(O)(CC(=O)O)C(=O)O` the value was “active”. `c1ccc(CN(CC2=NCCN2)c2ccccc2)cc1`: the cytotoxicity call is “inactive”. For `C[C@H](CO)N1C[C@H](C)[C@H](CN(C)S(=O)(=O)c2cn(C)cn2)Oc2ccc(N(C)C)cc2CC1=O` the value was “inactive”.

In the case of `COCCNC(=O)C[C@@H]1C[C@@H]2c3cc(NS(C)(=O)=O)ccc3O[C@@H]2[C@@H](CO)O1`, the cytotoxicity call was “inactive”. In the case of `Cc1sc(Nc2ccccc2)nc1-c1ccc(Cl)cc1` it was “active”; in that of `CO[C@H]1O[C@H](CO)[C@@H](OC(=O)Nc2ccccc2-c2ccccc2)[C@H](OC(=O)Nc2ccccc2-c2ccccc2)[C@@H]1OC(=O)Nc1ccccc1-c1ccccc1`, “inactive”; in that of `C[C@H]1CN([C@@H](C)CO)C(=O)c2cc(NC(=O)Nc3ccc(C(F)(F)F)cc3)ccc2O[C@H]1CN(C)Cc1ccc2c(c1)OCO2`, “active”.

On to `COc1ccc(-c2cnc3c(c2)C(=O)N([C@H](C)CO)C[C@H](C)[C@@H](CN(C)C(=O)Cc2ccncc2)O3)cc1`, for which the cytotoxicity call is “inactive”. With `C[C@H]1CN([C@@H](C)CO)C(=O)c2cccc(NC(=O)c3cnccn3)c2O[C@H]1CN(C)C(=O)Nc1ccccc1`, the cytotoxicity call was “inactive”. For `COc1ccc([Si](C)(C)[C@@H]2[C@@H](CCO)O[C@]3(C(=O)N(Cc4ccc(N5C(=O)c6ccccc6Oc6ccccc65)cc4)c4ccccc43)[C@H]2C)cc1` the value was “active”; for `Cc1ccc(S(=O)(=O)N(C)C[C@@H]2Oc3ccc(NS(=O)(=O)c4ccc(F)cc4)cc3C(=O)N([C@@H](C)CO)C[C@H]2C)cc1`, “inactive”. In the case of `CCOC(=O)C[C@H]1CCCNC1` it was “inactive”; in that of `C[C@@H]1CN([C@H](C)CO)C(=O)c2cc(NS(=O)(=O)c3ccc(Cl)cc3)ccc2O[C@@H](C)CCCCO[C@@H]1CN(C)C(=O)C1CCCCC1`, “active”. For `C[C@H](CO)N1C[C@H](C)[C@@H](CN(C)Cc2ccc(Oc3ccccc3)cc2)Oc2ccc(NC(=O)Cc3ccccc3)cc2C1=O` the value was “inactive”. As for `C[C@@H]1CCCCO[C@@H](CN(C)Cc2ccc(Cl)c(Cl)c2)[C@@H](C)CN([C@@H](C)CO)C(=O)c2cc(NS(=O)(=O)c3ccc(F)cc3)ccc2O1`, the cytotoxicity call was “inactive”.

As for `COc1ccc([Si](C)(C)[C@H]2[C@H](CCO)O[C@@]3(C(=O)N(Cc4ccc(N(C=O)c5ccccc5)cc4)c4ccccc43)[C@@H]2C)cc1`, the cytotoxicity call was “active”. In the case of `CN(C)C(=O)C[C@H]1CC[C@H]2[C@@H](COC[C@H](O)CN2S(=O)(=O)c2ccccc2)O1` it was “inactive”. In the case of `Cc1noc(C)c1NC(=O)N(C)C[C@@H]1Oc2c(NC(=O)NC(C)C)cccc2C(=O)N([C@@H](C)CO)C[C@@H]1C` it was “inactive”.

As to `CC(C)NC(=O)N(C)C[C@@H]1OCCCC[C@H](C)Oc2ccc(NC(=O)Nc3ccc(F)cc3)cc2C(=O)N([C@@H](C)CO)C[C@H]1C`, the cytotoxicity call was “inactive”. In the case of `C[C@@H]1CN([C@@H](C)CO)C(=O)c2cc(NC(=O)Nc3cccc4ccccc34)ccc2O[C@@H](C)CCCCO[C@H]1CN(C)CC1CCCCC1` it was “active”; in that of `C[C@H]1CCCCO[C@@H](CN(C)Cc2ccncc2)[C@@H](C)CN([C@@H](C)CO)C(=O)c2cc(NC(=O)Nc3cccc4ccccc34)ccc2O1`, “inactive”; in that of `CC(=O)C=C(O)CCC(=O)O`, “inactive”.

For `C=CCC[C@H](Cc1ccc(F)cc1)C(=O)OC[C@@H](NC(=O)[C@@H](CC=C)CC(=O)N[C@@H](CO)Cc1ccccc1)C(C)(C)C`, the cytotoxicity call was “active”. In the case of `COc1ccc(S(=O)(=O)N(C)C[C@@H]2OCCCC[C@@H](C)Oc3ccc(NS(=O)(=O)c4cn(C)cn4)cc3C(=O)N([C@H](C)CO)C[C@H]2C)cc1`, the cytotoxicity call is “inactive”. In the case of `O=C(C[C@H]1C=C[C@H](NC(=O)Cc2ccccn2)[C@@H](CO)O1)NCCc1ccncc1` it was “inactive”; in that of `COCCOC(=O)N1C(=O)[C@@]2(c3cc(C#CC4(O)CCCCCC4)ccc31)[C@H](c1ccc(OCCO)cc1)N1[C@H](c3ccccc3)[C@H](c3ccccc3)OC(=O)[C@H]1[C@@H]2C(=O)N1CCCCCCC1`, “active”; in that of `Cc1noc(C)c1NC(=O)N(C)C[C@H]1Oc2ncc(C#CCC(C)C)cc2C(=O)N([C@@H](C)CO)C[C@@H]1C`, “inactive”.

Take `C[C@@H]1CN([C@@H](C)CO)C(=O)c2cc(NC(=O)C3CC3)ccc2O[C@H]1CN(C)Cc1ccc(Oc2ccccc2)cc1`: the cytotoxicity call was “inactive”.

As to `C[C@@H]1CN([C@H](C)CO)C(=O)c2cc(NC(=O)Nc3ccc(F)cc3)ccc2O[C@@H](C)CCCCO[C@@H]1CN(C)Cc1ccc(Cl)c(Cl)c1`, the cytotoxicity call was “inactive”. In the case of `COc1ccc([Si](C)(C)[C@@H]2[C@@H](CCn3cc(CCO)nn3)O[C@]3(C(=O)N(C)c4ccccc43)[C@H]2C)cc1` it was “inactive”. As to `Cc1cccnc1[C@@H](NC(=O)C1CCN(Cc2ccc(Oc3ccccc3)cc2)CC1)c1ccc(F)cc1`, the cytotoxicity call is “inactive”. For the compound `COc1ccc(CN(C)C[C@H]2Oc3c(NS(=O)(=O)c4c(C)noc4C)cccc3C(=O)N([C@H](C)CO)C[C@H]2C)cc1`, the cytotoxicity call was “inactive”.
